Activation data for 27 molecules are collected here from PubChem BioAssay AID686952 (The Scripps Research Institute Molecular Screening Center, 2013).

The structures appear in SMILES notation. Among all 3,200 compounds or so, about 2,600 (81%) were called active. The set was probably picked from earlier hits. Only a sample is shown. Values without a mark were called inactive.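 The calls were made as follows: active = activation above the all-compound mean plus 3 SD, ignoring values outside control-based bounds (cut at about 4.8% in these data); inactive = the rest.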

The assay can be described thus: apparent activators from fluorescence artefacts, no enzyme – biochemical, fluorescence intensity, high throughput, artefact control for kallikrein-7 zymogen activator project (AID 686952).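 Also: value is the 4 h activation minus the activation read at time zero.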 Particulars: EDANS-DABCYL substrate fluorescence interference, 4 h, at 7 µM, active compounds read high, solvent 0%, active enzyme control 100%.
Take `COc1ccc2oc(=O)c(C(=O)N3CCCC3)cc2c1`: the activation was 23.6% (active). With `COc1nc(N=C(N)N)nc2c(C)cccc12`, the activation is 20.6% (active). In the case of `CCOc1ccc(N2C(=O)CC(N(O)c3ccccc3)C2=O)cc1` (configuration not stated), the activation is 188% (active). Consider `COC(=O)c1cc(N2CCNCC2)nc2ccccc12`, for which the activation was 33.6% (active). As for `Oc1ccc2ccc3cccc[n+]3c2c1`, the activation was 38.2% (active). `CC(=O)Nc1ccc(-c2cn3cccnc3n2)cc1`: the activation was 73.5% (active).

On to `CNc1cncc(-c2ccc(NS(C)(=O)=O)cc2)n1`, for which the activation was 46.5% (active).

For `COc1ccc(CNC(=O)COC(=O)C2=Cc3ccccc3OC2)cc1`, the activation is 11.3% (active).

For the molecule `Cc1ccsc1-c1cc(C(=O)O)c2c(ccc3ccccc32)n1`, the activation was 21.4% (active). `CCN1CCN(C(=O)Cn2nc(C)n3c(cc4c(OC)cccc43)c2=O)CC1`: the activation is 29.8% (active). As for `COc1ccc2nc(Nc3nc4cc5c(cc4s3)OCCO5)sc2c1`, the activation was -11.5%. Turning to `Cc1cccn2c(=O)c3cc(C#N)c(=NC(=O)c4cccnc4)n(CC4CCCO4)c3nc12` (configuration not stated), the activation is -72.9%. Take `CCN(CC(=O)Nc1c(F)cccc1F)C(=O)c1ccc(-c2ccc(C(C)=O)cc2)o1`: the activation is -16.2%.

Consider `CC1(C)Oc2ccc3ccc(=O)oc3c2/C(=N/O)C1=O`, for which the activation is 84.6% (active). Under `CCOCCCNC(=O)c1cc2c(=O)n3ccccc3nc2s1` stands 68.6% (active); under `CN(C(=O)c1ccccn1)c1nnc(-c2ccccn2)s1`, 85.1% (active); under `CN(C)CCN1CCN(c2cc(-c3cccc(Cl)c3)nc3ccnn23)CC1`, -1.14%. As for `COc1cc(/C=C/C(=O)Nc2ccc(OC)c(S(=O)(=O)N3CCOCC3)c2)ccc1OCC#N`, the activation is 93.1% (active). Consider `CC(=O)Nc1cc2ccc(OC(C)=O)cc2oc1=O`, for which the activation is 127% (active).

For `O=c1oc2c(CN3CCCCC3)c(O)ccc2c2c1CCCCC2`, the activation is 68.6% (active). As for `CC(C)=NN1C(=O)c2ccccc2NC1(C)C`, the activation is 24.5% (active). Regarding `COCc1cc(=O)oc2cc(NS(=O)(=O)c3ccc(C)cc3)ccc12`, the activation was 70.4% (active). As for `CCC(c1nnnn1Cc1ccco1)N(CCc1ccccc1)Cc1cc2ccc(OC)cc2[nH]c1=O` (configuration not stated), the activation was 1.63%.

Regarding `Cc1cc(C)c2nc3nc(C)cc(C)c3c(N)c2c1`, the activation is 70.4% (active).

Turning to `Nc1ccccc1-c1nc2ccncc2[nH]1`, the activation is 5.73% (active). Take `FC(F)(F)Oc1ccc(-c2cn3cccnc3n2)cc1`: the activation was 36.4% (active).

For `CCOC(=O)NN1C(=O)c2ccccc2NC1c1cccc(O)c1` (configuration not stated), the activation was 20.4% (active).
